Data published in PubChem BioAssay (EPA / NIEHS).
Values joined by “and” are separate entries in the source; they are usually repeats but may differ in a detail not shown here. Equal values may be shown once. More than one record can exist for a structure, and the calls need not agree. Active and inactive are the calls of the source. How the source made its calls: active means hit-call score of the fitted dose curve at least 0.9, where 1 is the maximum; inactive means score below 0.9.

experiment: ATG_Oct_MLP_CIS: Attagene CIS-FACTORIAL HepG2 Assay for human Octamer-Binding Transcription Factor (Oct) (AID 2282993); conditions: HepG2 Attagene cis-factorial Oct reporter, mRNA; actives raise or lower the signal
Protocol: ATG_CIS is a cell-based, multiplexed-readout assay that uses HepG2, a human liver cell line, with measurements taken at 24 hours after chemical dosing in a 24-well plate.ATG_Oct_MLP_CIS is one of 52 assay component(s) measured or calculated from the ATG_CIS assay. It is designed to make measurements of mRNA induction, a form of inducible reporter, as detected with fluorescence intensity signals by Reverse transcription polymerase chain reaction (RT-PCR) and Capillary electrophoresis technology.Data from the assay component ATG_Oct_MLP_CIS was analyzed into 1 assay endpoint. This assay endpoint, ATG_Oct_MLP_CIS, was analyzed with bidirectional fitting relative to DMSO as the negative control and baseline of activity. Using a type of inducible reporter, measures of mRNA for gain or loss-of-signal activity can be used to understand the reporter gene at the transcription factor-level as they relate to the gene POU2F1. Furthermore, this assay endpoint can be referred to as a primary readout, because this assay has produced multiple assay endpoints where this one serves a reporter gene function. To generalize the intended target to other relatable targets, this assay endpoint is annotated to the dna binding intended target family, where the subfamily is POU domain protein.
Human liver HepG2 cells are transiently transfected with multiple reporter transcription units (MRTUs) in 6-well plates using FuGene 6 reagent (Roche; 3 ml FuGene/1 mg DNA). The MRTU constructs are regulated by a cis-regulating element (promoter). […] A major difference between the CIS and TRANS system is that in CIS activities of endogenous TFs are measured, whereas the TRANS assay evaluates changes in activities of exogenous, chimeric NR-Gal4 proteins. […] At the end of 24 hour incubation, total RNA was isolated using TriZol reagent (Invitrogen). The isolated RNA is then reverse-transcribed using oligo(dT) primer and Mo-MLV reverse transcriptase (Invitrogen) with DNAse I (Ambion) treatment for 30 min. The one-tenth of the produced cDNA was amplified by PCR using Taq DNA polymerase (Invitrogen) and two reporter sequence-specific primers. The PCR products were fluorescently labeled by primer extension with 6-arboxyfluorescein (6-FAM) 5'-labeled reporter sequence-specific primer (2 min at 95 C, 20 s at 68 C and 10 min at 72 C) and these products were digested with 5U of HpaI (New England Biolabs) for 2h at 37 C. The fragments were purified using Qiaquick PCR columns (Qiagen), analyzed on an ABI 3130xL genetic analyzer (Applied Biosystems) with peak positions identified by using a set of X-rhodamine (ROX)-labeled MapMarker1000 molecular weight standards (BioVentures). The raw capillary electrophoresis data was processed using Attagraph software (Attagene).

**Q.** With `Clc1ccccc1-c1nnc(-c2ccccc2Cl)nn1` as the compound, how does the outcome read?
**A.** inactive

**Q.** Which AC50 does the source give for `Cc1[nH]c(=O)n(C(C)(C)C)c(=O)c1Cl` here?
**A.** 24.2 µM (active)

**Q.** Which AC50 does the source give for `CC(C)OC(=O)Nc1cccc(Cl)c1` here?
**A.** 39.4 µM (active)

**Q.** Which outcome does the source give for `COc1cc(OC)nc(NC(=O)NS(=O)(=O)c2cc(NC=O)ccc2C(=O)N(C)C)n1` here?
**A.** inactive

**Q.** Which AC50 does the source give for `COP(=O)(OC)OC=C(Cl)Cl` here?
**A.** 11.5 µM (active)

**Q.** Which AC50 does the source give for `O=C(Nc1ccccc1)Nc1cnns1` here?
**A.** 71.8 µM (active)

**Q.** Which outcome does the source give for `Oc1cc(Cl)ccc1Oc1ccc(Cl)cc1Cl` here?
**A.** inactive

**Q.** What about the AC50 of the same compound?
**A.** 9.73 µM (active) [middle of 7 runs]

**Q.** With `O=S1OCC2C(CO1)C1(Cl)C(Cl)=C(Cl)C2(Cl)C1(Cl)Cl` (stereo not given) as the compound, how does the outcome read?
**A.** inactive

**Q.** Which outcome does the source give for `OCCOc1ccccc1` here?
**A.** inactive

**Q.** With `COC(=O)c1ccccc1S(=O)(=O)NC(=O)Nc1nc(C)nc(OC)n1` as the compound, how does the AC50 read?
**A.** 36 µM (active)

**Q.** And the outcome?
**A.** inactive

**Q.** Which AC50 does the source give for `CC1(c2ccc(Oc3ccccc3)cc2)OC(=O)N(Nc2ccccc2)C1=O` (stereo not given) here?
**A.** 2.01 µM (active)

**Q.** For `CCC(C)(NC(=O)c1cc(Cl)c(C)c(Cl)c1)C(=O)CCl` (stereo not given), which outcome is on record?
**A.** inactive

**Q.** With `O=[N+]([O-])c1c(Cl)c(Cl)c(Cl)c(Cl)c1Cl` as the compound, how does the outcome read?
**A.** inactive

**Q.** With `CC(C)(C)C(O)C(Oc1ccc(Cl)cc1)n1cncn1` (stereo not given) as the compound, how does the AC50 read?
**A.** 2.07 µM (active)

**Q.** What about the outcome of the same compound?
**A.** inactive

**Q.** For `N#Cc1c(Cl)c(Cl)c(Cl)c(C#N)c1Cl`, which AC50 is on record?
**A.** 0.143 µM (active)

**Q.** With `COC(=O)c1ccccc1S(=O)(=O)NC(=O)N(C)c1nc(C)nc(OC)n1` as the compound, how does the outcome read?
**A.** inactive

**Q.** Which outcome does the source give for `COP(=S)(OC)Oc1ccc([N+](=O)[O-])cc1` here?
**A.** inactive

**Q.** For `CCCN(CCOc1c(Cl)cc(Cl)cc1Cl)C(=O)n1ccnc1`, which outcome is on record?
**A.** inactive

**Q.** And the AC50?
**A.** 11.1 µM (active)

**Q.** Which outcome does the source give for `ClC1C(Cl)C(Cl)C(Cl)C(Cl)C1Cl` (stereo not given) here?
**A.** inactive

**Q.** What about the AC50 of the same compound?
**A.** 10.1 µM (active) and 100 µM (active)

**Q.** Which outcome does the source give for `O=C(O)C(F)(F)C(F)(F)C(F)(F)C(F)(F)C(F)(F)C(F)(F)C(F)(F)F` here?
**A.** inactive

**Q.** Which results are given for `Oc1ccc(Cl)cc1Cc1ccccc1`?
**A.** AC50: 6.94 µM (active) and 8.1 µM (active) and 14.8 µM (active); outcome: inactive

**Q.** Which outcome does the source give for `[2H]C1([2H])[n+]2ccccc2-c2cccc[n+]2C1([2H])[2H]` here?
**A.** inactive

**Q.** With `COc1nn(CSP(=S)(OC)OC)c(=O)s1` as the compound, how does the AC50 read?
**A.** 18 µM (active)

**Q.** With `CCS(=O)(=O)c1cccnc1S(=O)(=O)NC(=O)Nc1nc(OC)cc(OC)n1` as the compound, how does the outcome read?
**A.** inactive

**Q.** With `CC1(C)C(C=C(Cl)Cl)C1C(=O)OC(C#N)c1ccc(F)c(Oc2ccccc2)c1` (stereo not given) as the compound, how does the AC50 read?
**A.** 2.22 µM (active)

**Q.** Which outcome does the source give for `CCC(C)(C)C(=O)OC1=C(c2ccc(Cl)cc2Cl)C(=O)OC12CCCCC2` here?
**A.** inactive

**Q.** For `CCOC1Oc2ccc(OS(C)(=O)=O)cc2C1(C)C` (stereo not given), which AC50 is on record?
**A.** 23.9 µM (active)

**Q.** Which outcome does the source give for `N#CN` here?
**A.** inactive

**Q.** Which AC50 does the source give for `CCCN(CCC)c1c([N+](=O)[O-])cc(C(F)(F)F)cc1[N+](=O)[O-]` here?
**A.** 2.29 µM (active)

**Q.** For `CC(C)N(C(=O)COc1nnc(C(F)(F)F)s1)c1ccc(F)cc1`, which AC50 is on record?
**A.** 17.2 µM (active)

**Q.** With `CCC(C)Nc1c([N+](=O)[O-])cc(C(C)(C)C)cc1[N+](=O)[O-]` (stereo not given) as the compound, how does the AC50 read?
**A.** 15.1 µM (active)

**Q.** For `CNC(=O)CSP(=S)(OC)OC`, which outcome is on record?
**A.** inactive

**Q.** For `C[C@H]1[C@H](c2ccc(Cl)cc2)SC(=O)N1C(=O)NC1CCCCC1`, which AC50 is on record?
**A.** 13.7 µM (active)

**Q.** With `CCOCN(C(=O)CCl)c1c(C)cccc1CC` as the compound, how does the outcome read?
**A.** inactive
